Screening data from PubChem.
HT1080-NT tox: kills 2HG-producing HT-1080-NT fibrosarcoma cells; Potency, µM (top dose mostly 46.1 µM), inactives show top-dose activity, negative = less viability, actives largely listed as cytotoxic; HT-1080-NT fibrosarcoma viability, CellTiter-Glo ATP luminescence, 48 h; AID 686970; 1.6% of 360,000 active;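 also: NT is the 2HG producing partner of a matched IDH1 knockdown line; 0% = DMSO-treated cells and -100% = media-only wells without cells; nearly all actives have a fitted effect of over 55% in size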
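Viability of the 2HG-overproducing fibrosarcoma line after 48 hours of compound exposure at 37 degrees C was determined by luminescence with CellTiter-Glo, and concentration-effect curves were then fitted and categorized.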
KB-3-1 cytotox: KB-3-1 parental cell cytotoxicity; KB-3-1 viability, CellTiter-Glo ATP luminescence, 72 h; Potency, µM (top dose mostly 46.1 µM), most hits filed as cytotoxic; 1.4% of 400,000 active; AID 1347075; also: % is scaled to controls: 0 for no effect and ±100 for the full control effect; nearly all actives have a fitted effect of over 60% in size
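Cells are dispensed, compounds pinned in, plates held at 37 °C for 72 h, then CellTiter-Glo is added and luminescence read after 10 minutes. Cell line: parental KB-3-1 in phenol-red-free DMEM, 10% FBS.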
KB-V1 MDR tox: kills drug-selected multidrug resistant KB-V1 cells. Potency, µM (titrated, usually from 46.1 µM), most hits filed as cytotoxic. KB-V1 MDR cells viability, CellTiter-Glo, 72 h. 3.4% of 400,000 active; also: % is scaled to controls: 0 for no effect and ±100 for the full control effect; nearly all actives have a fitted effect of over 60% in size
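In this primary screen, KB-V1 cells overexpressing P-gp are incubated with library compounds (lowest to highest concentration) for 72 h at 37 degrees C before a luminescent ATP viability read.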
HT1080 IDH1KD tx: toxicity to HT-1080 IDH1 knockdown cells (counter line); HT-1080 IDH1 knockdown viability, ATP luminescence, 48 h; Potency, µM (highest dose often 46.1 µM), for inactives: at the top dose activity, negative = toxicity, usual class: cytotoxic; 2% of 360,000 active;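 also: 0% = DMSO wells and -100% = cell-free medium wells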
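Knockdown cells (IDH1KD HT-1080) received compounds 2 h after plating at 750 cells/well and were kept 48 h at 37 °C in 5% FBS RPMI. A CellTiter-Glo luminescence read gave % activity for curve fitting.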
MCF10A rereplic: induces DNA re-replication in MCF 10a normal breast cells; MCF 10A DNA re-replication, Hoechst nuclear intensity, 48 h; Potency, µM (titrated, usually from 46.1 µM), for the others: top-dose activity, positive = re-replication, actives largely listed as activators; 2.9% of 350,000 active; AID 624296; also: % of control where 0% means no effect; nearly all actives have a fitted effect of over 50% in size
SW480 rerep: inducers of DNA re-replication in SW480 colon cancer cells | AID 624297 | SW480 DNA re-replication, Hoechst DNA content imaging, 48 h | Potency, µM (highest dose often 46.1 µM), without a hit: at the top dose re-replication activation, actives largely listed as activators | 1.8% of 340,000 active; also: % of control where 0% means no effect; nearly all actives have a fitted effect of over 55% in size
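Treated cells incubate 48 hr (37 C, 5% CO2), are stained 40 min with Hoechst, and nuclear fluorescence is enumerated; a rise in nuclei with high DNA signal marks re-replication.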
* hit, by the source's call; i = inactive; ? = inconclusive; . = not tested or not shown; [ ] = another dose, or the depositor's remark. The list is not random: actives were taken first. Their share in the collection is about 7.9%. Calls follow the shape of the dose curve; as a rule, active = well fitted curve in the direction sought with a large enough effect; inconclusive = small, poorly fitted or top-dose-only effect, or another doubt; inactive = no such curve, though single readings can be large; an effect the other way counts as inactive or inconclusive. Potency is read from the fitted curve at half-maximal effect.

SMILES	HT1080-NT tox	KB-3-1 cytotox	KB-V1 MDR tox	HT1080 IDH1KD tx	MCF10A rereplic	SW480 rerep
CCc1nc2c(OCC(=O)c3ccc(Cl)cc3Cl)cccn2c1N(C=O)Cc1ccc(OC)cc1	-28.2%	i	?	?	.	.
CCOc1cccc(/C=N/NC(=O)c2cc(C3CC3)[nH]n2)c1O	?	?	i	-28.0%	2.4%	?
COc1ccc(C(=O)CCS(=O)(=O)c2ccc(C)cc2)cc1OC	-5.6%	i	i	?	?	5.17µM*
O=C(Cn1cnc2c(cnn2-c2ccccc2)c1=O)N1CCN(c2ccc(F)cc2)CC1	-6.3%	i	?	-1.8%	-1.8%	-5.4%
COC(=O)CNc1nc(-c2cccnc2)nc2ccccc12	-7.9%	i	i	-4.9%	17.1%	4.0%
C(=Cc1cnc2ccccc2n1)c1ccc2c(c1)OCO2	-3.1%	i	14.6µM*	-13.3%	.	.
O=C(Nc1nc(-c2ccccc2)ns1)c1ccc(Cl)cc1	.	i	i	.	.	.
O=C(NC(=S)N(Cc1ccccc1)Cc1ccccc1)c1ccccc1F	-12.4%	i	i	-11.1%	19.1%	1.64µM*
COc1cc(CNCc2ccccn2)ccc1OCC(=O)NC(C)(C)C	7.3%	i	20.6µM*	3.5%	0.4%	-6.8%
CC(=O)N(C(C)=O)c1nc(-c2ccccc2)cn1/N=C/c1ccccc1	?	?	?	?	11.6µM*	-3.1%
COc1ccc(CCC(=O)N2CCN(c3ccc(OC)cc3)CC2)cc1	5.0%	i	?	3.7%	5.1%	6.6%
Cc1cc(/C=N/NC(N)=S)c(C)n1-c1ccc(Cl)cc1	-21.4%	i	i	-19.8%	8.2µM*	?
CCSc1oc(-c2ccco2)nc1S(=O)(=O)c1ccc(F)cc1	3.9%	i	16.4µM*	3.6%	12.5%	1.2%
NC(=O)c1ccccc1NC(=O)CSc1nc2c(c(=O)[nH]1)CCCC2	11.6µM*	i	i	16.4µM*	2.5%	-31.4%
CCCc1cc(-c2n[nH]c(=S)n2-c2cccc(C)c2)cs1	4.4%	i	?	-7.4%	10.4%[9.22 µM]	-2.8%
CC(=O)Nc1ccccc1NS(=O)(=O)c1ccc(Cl)cc1	-6.3%	?	13µM*	?	26.0%	?
CCCCCCCCN1C(=O)[C@H](CC(=O)NCc2cccc(C(F)(F)F)c2)C[C@@]2(C(=O)OCC)CCC=C12	?	i	i	?	.	.
COCCNc1nc2cc(-c3ccc(C)cc3)sc2c(=O)n1C	4.8%	i	?	20.0%	.	.
O=C(CC1(O)C(=O)N(Cc2cccc3ccccc23)c2ccccc21)c1cccnc1 (stereo not given)	?	20.6µM*	20.6µM*	10µM*	?	?
Cc1ccc(S(=O)(=O)Nc2ccc(Br)cc2/C=N/n2cnnc2)cc1	12.6µM*	i	i	?	0.4%	10.3%
C=CCC1(CC=C)CCCN1C(=O)c1ccc2oc(CCCC)nc2c1	-3.7%	i	?	-16.0%	.	.
CCOc1ccc(-c2noc(-c3ccncc3)n2)cc1OCC	17.8%	i	i	10.8%	4.6%	-14.5%
CN(C)/C=N/C(=S)Nc1ccc(Cl)cc1Cl	1.6%	i	i	2.7%	?	20.6µM*
COc1ccc2c(c1)C(=O)C(=O)N2CCS(=O)(=O)c1ccccc1	-6.9%	?	i	6.7%	?	?
O=C(NC1CCCCC1)C(c1ccnc2ccccc12)n1c(=O)c(-c2ccccc2)nc2ccccc21 (stereo not given)	13µM*	18.4µM*	23.1µM*	11.6µM*	.	.
SMILES	HT1080-NT tox	KB-3-1 cytotox	KB-V1 MDR tox	HT1080 IDH1KD tx	MCF10A rereplic	SW480 rerep
Cc1ccccc1OCCC(=O)OCC(=O)NCCc1ccccc1	1.5%	i	i	-0.9%	1.5%	-5.0%
Cc1ccccc1Nc1nc(N)c2ccccc2n1	?	?	?	16.4µM*	0.3%	0.6%
COc1ccc2cc(-c3ccccc3)ncc2c1	4.7%	i	i	14.7%	-34.5%	3.9%
O=C(Cc1sc(Nc2ccccc2)nc1-c1ccccc1)NCc1ccccc1	?	16.4µM*	?	?	?	?
CCSc1nnc(NC(=O)C(NC(=O)c2ccc(Cl)cc2)C(C)C)s1 (stereo not given)	1.3%	i	11.6µM*	0.6%	2.0%	-2.3%
CCOC(=O)c1c(NC(=O)CSc2nncs2)sc(C)c1-c1ccccc1	-22.2%	?	7.31µM*	?	7.31µM*	7.8%
c1ccc(CN2CCC3(CCCc4ccccc43)CC2)cc1	?	i	?	16.4µM*	23.3%	-35.5%
CCCSc1ccc([C@H]2N[C@@](C)(C(=O)OC)[C@H]3C(=O)N(CC)C(=O)[C@@H]23)cc1	3.4%	i	i	-0.9%	-20.2%	-2.1%
CC(NC(=O)CN(C)Cc1nc2ccccc2c(=O)[nH]1)c1ccccc1 (stereo not given)	5.7%	i	i	8.0%	-0.3%	-9.7%
COc1ccccc1/C=N/OCc1cc(C(C)=O)ccc1OC	1.3%	i	i	-12.7%	-4.5%	5.2%
CCOC(=O)c1cc2c(nc1C)-c1cc(Cl)cc(Cl)c1OC2O (stereo not given)	-25.6%	i	i	-16.2%	18.4µM*	?
COc1ccccc1C(=O)NC1(C(F)(F)F)C(=O)NC(C)=C1C#N (stereo not given)	.	i	i	.	.	.
CCOC(=O)c1nc(Nc2ccc(C)cc2)c2ccccc2n1	-20.7%	i	?	-21.3%	0.9%	?
COc1ccc(CCC(=O)Nc2ccc(-c3noc(-c4ccc(OC)c(OC)c4)n3)cc2)cc1	-6.8%	i	?	0.5%	?	-8.9%
CCCCCNC(=O)C(C#N)c1nc2ccccc2nc1N1CCCC1 (stereo not given)	1.6%	i	i	-3.8%	10.3µM*	?
COC(=O)c1c(-c2ccc3ccccc3c2)csc1NC(=O)Cc1ccc(OC)c(OC)c1	-26.8%	?	14.6µM*	-6.2%[9.24 µM]	?	?
O=C(NCCC1=CCCCC1)C(=O)NCC(c1ccco1)N1CCN(c2ccc(F)cc2)CC1 (stereo not given)	-14.5%	i	2.59µM*	-1.1%	9.3%	-100.1%
